Measured values: ChEMBL document CHEMBL1961873, “Compounds: GSK PKIS; Assays: Nanosyn kinase panel” (2012)

How the values were obtained:
[1] = target: High affinity nerve growth factor receptor (Homo sapiens) (UniProt P04629); settings: at 1 µM;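 also: each value is the mean percent inhibition of TRKA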
[2] = target: BDNF/NT-3 growth factors receptor (Homo sapiens) (UniProt Q16620); settings: at 0.1 µM
[3] = target: BDNF/NT-3 growth factors receptor (Homo sapiens) (UniProt Q16620); settings: at 1 µM
[4] = target: NT-3 growth factor receptor (Homo sapiens) (UniProt Q16288); settings: at 0.1 µM
[5] = target: NT-3 growth factor receptor (Homo sapiens) (UniProt Q16288); settings: at 1 µM
[6] = target: T1, Tyrosine-protein kinase TXK (Homo sapiens) (UniProt P42681); settings: at 0.1 µM
T1 sequence (whole entry): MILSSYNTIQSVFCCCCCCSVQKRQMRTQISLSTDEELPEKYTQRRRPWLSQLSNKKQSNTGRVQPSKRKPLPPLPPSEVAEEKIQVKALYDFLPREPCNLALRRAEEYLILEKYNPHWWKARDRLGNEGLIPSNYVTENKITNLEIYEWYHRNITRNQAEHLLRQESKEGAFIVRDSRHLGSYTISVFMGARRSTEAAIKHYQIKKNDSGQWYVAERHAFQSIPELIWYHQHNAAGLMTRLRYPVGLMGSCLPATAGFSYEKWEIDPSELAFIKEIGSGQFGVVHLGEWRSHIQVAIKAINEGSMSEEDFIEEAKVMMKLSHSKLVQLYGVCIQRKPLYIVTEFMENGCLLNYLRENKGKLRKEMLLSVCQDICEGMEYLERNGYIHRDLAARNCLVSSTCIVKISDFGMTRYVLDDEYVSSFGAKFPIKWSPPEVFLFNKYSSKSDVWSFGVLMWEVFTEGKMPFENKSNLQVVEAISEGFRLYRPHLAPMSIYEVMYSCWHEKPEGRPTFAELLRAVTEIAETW

[7] = target: T1, Tyrosine-protein kinase TXK (Homo sapiens); settings: at 1 µM
[8] = target: Non-receptor tyrosine-protein kinase TYK2 (Homo sapiens) (UniProt P29597); settings: at 0.1 µM;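 also: each value is a mean of the inhibition readings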
Non-receptor tyrosine-protein kinase TYK2 (Homo sapiens), sequence (P29597 whole entry): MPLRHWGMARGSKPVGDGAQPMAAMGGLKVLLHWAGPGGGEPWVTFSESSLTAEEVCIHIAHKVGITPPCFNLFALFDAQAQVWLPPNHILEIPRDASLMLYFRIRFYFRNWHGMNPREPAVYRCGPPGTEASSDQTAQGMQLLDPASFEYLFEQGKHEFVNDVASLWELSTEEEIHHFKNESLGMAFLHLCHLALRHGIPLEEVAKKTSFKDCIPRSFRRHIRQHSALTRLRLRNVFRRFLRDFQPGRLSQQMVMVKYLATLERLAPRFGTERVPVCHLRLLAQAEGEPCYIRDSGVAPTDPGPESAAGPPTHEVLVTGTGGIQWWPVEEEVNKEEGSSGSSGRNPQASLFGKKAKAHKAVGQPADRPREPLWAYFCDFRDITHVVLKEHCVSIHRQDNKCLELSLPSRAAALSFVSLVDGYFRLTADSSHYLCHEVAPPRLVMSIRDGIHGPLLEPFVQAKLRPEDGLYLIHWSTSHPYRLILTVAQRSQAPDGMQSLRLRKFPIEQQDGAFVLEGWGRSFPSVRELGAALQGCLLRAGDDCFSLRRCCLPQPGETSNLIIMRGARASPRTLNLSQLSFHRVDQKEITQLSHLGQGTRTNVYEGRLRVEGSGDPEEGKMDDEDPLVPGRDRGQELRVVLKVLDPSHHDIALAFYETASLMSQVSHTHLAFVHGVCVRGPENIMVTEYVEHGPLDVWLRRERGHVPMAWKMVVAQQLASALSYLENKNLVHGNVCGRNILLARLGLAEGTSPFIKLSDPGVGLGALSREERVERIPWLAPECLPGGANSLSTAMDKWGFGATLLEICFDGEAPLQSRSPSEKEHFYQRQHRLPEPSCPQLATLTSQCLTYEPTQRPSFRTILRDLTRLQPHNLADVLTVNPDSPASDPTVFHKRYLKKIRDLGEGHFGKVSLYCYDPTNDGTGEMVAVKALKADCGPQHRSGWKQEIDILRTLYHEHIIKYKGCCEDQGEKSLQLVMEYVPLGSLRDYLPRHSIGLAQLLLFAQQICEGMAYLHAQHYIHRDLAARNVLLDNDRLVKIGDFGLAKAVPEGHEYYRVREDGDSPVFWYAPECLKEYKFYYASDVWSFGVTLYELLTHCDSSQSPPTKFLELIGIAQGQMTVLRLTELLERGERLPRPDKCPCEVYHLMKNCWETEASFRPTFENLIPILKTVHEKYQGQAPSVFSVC

[9] = target: T2, Dual specificity protein kinase TTK (Homo sapiens) (UniProt P33981); settings: at 1 µM;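 also: reported figures are mean TTK inhibition at 1 µM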
T2 sequence (whole entry): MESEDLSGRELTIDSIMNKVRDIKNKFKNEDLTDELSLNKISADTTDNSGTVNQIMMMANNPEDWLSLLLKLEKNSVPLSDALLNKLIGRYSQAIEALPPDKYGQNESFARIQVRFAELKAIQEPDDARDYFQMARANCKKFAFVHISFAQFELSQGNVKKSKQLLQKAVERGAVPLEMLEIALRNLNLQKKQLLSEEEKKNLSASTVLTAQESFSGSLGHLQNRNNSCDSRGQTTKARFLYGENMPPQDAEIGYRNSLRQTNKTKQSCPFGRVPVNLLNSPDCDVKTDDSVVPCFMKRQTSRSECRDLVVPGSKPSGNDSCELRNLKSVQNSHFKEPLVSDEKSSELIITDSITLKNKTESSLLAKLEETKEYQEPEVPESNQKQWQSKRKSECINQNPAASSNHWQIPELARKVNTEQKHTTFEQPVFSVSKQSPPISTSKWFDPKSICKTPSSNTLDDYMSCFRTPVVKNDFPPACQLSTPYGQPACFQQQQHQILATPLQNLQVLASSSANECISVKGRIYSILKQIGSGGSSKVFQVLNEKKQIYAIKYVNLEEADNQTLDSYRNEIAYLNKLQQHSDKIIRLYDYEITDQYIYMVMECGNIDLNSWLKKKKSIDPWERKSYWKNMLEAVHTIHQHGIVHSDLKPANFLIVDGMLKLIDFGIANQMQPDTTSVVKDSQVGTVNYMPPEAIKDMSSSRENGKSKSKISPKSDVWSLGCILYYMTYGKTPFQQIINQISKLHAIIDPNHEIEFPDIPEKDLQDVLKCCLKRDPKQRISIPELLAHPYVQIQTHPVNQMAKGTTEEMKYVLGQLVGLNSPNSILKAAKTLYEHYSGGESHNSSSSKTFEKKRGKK

[10] = target: T3, Aurora kinase A (Homo sapiens) (UniProt O14965); settings: at 0.1 µM
T3 sequence (whole entry): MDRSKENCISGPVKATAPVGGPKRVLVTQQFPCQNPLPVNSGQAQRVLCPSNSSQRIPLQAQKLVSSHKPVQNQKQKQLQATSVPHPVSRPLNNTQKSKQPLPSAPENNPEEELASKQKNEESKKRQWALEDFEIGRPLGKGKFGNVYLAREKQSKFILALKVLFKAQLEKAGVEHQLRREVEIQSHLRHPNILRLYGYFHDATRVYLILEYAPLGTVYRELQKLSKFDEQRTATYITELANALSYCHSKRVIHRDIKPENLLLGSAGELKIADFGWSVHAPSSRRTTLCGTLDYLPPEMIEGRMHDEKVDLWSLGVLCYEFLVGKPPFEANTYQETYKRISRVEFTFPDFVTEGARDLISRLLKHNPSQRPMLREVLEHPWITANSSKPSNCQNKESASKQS

[11] = target: T3, Aurora kinase A (Homo sapiens); settings: at 1 µM
[12] = target: Aurora kinase B (Homo sapiens) (UniProt Q96GD4); settings: at 0.1 µM
Aurora kinase B (Homo sapiens), sequence (Q96GD4 whole entry): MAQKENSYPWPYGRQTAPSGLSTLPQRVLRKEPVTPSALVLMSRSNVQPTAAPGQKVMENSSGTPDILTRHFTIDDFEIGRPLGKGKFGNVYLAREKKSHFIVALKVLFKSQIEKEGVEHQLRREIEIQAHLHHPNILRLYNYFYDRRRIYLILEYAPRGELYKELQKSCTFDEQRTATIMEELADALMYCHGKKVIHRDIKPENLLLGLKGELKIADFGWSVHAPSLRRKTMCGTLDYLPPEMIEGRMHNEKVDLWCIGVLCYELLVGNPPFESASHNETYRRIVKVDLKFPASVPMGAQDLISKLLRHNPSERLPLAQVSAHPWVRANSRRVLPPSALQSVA

[13] = target: Aurora kinase B (Homo sapiens) (UniProt Q96GD4); settings: at 1 µM
[14] = target: T4, Aurora kinase C (Homo sapiens) (UniProt Q9UQB9); settings: at 0.1 µM
T4 sequence (whole entry): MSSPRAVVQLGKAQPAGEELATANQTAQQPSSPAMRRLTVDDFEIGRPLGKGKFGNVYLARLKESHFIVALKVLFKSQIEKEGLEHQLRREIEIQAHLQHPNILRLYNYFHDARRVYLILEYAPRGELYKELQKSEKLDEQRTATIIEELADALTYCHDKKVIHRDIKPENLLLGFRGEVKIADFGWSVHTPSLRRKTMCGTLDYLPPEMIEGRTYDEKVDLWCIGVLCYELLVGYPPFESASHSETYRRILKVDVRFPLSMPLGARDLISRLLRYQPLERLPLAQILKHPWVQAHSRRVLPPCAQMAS

[15] = target: T4, Aurora kinase C (Homo sapiens); settings: at 1 µM
[16] = target: Serine/threonine-protein kinase 10 (Homo sapiens) (UniProt O94804); settings: at 0.1 µM
[17] = target: Serine/threonine-protein kinase 10 (Homo sapiens) (UniProt O94804); settings: at 1 µM
[18] = target: T5, Mitogen-activated protein kinase kinase kinase kinase 2 (Homo sapiens) (UniProt Q12851); settings: at 0.1 µM
T5 sequence (whole entry): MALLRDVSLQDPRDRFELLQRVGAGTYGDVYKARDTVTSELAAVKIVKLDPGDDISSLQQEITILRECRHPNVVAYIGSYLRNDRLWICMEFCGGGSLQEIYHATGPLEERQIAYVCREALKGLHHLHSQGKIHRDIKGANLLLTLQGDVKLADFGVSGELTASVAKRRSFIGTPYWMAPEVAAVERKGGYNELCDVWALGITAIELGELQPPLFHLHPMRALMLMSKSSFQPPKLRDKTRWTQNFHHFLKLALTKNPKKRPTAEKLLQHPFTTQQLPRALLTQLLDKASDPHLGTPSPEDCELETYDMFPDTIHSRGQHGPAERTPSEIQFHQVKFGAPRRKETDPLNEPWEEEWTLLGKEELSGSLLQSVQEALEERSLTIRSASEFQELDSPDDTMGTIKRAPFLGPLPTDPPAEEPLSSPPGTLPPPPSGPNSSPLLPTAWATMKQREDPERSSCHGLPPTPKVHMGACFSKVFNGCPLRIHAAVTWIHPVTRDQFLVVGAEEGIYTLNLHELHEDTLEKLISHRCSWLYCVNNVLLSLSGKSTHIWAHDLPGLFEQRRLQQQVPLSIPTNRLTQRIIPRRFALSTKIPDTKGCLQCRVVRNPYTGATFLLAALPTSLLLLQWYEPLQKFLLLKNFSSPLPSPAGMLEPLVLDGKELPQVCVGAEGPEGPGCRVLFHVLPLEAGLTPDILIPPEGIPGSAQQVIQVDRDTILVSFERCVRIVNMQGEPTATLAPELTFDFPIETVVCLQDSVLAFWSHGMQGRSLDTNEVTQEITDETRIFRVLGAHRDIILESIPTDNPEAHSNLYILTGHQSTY

[19] = target: T5, Mitogen-activated protein kinase kinase kinase kinase 2 (Homo sapiens); settings: at 1 µM
[20] = target: Mitogen-activated protein kinase kinase kinase kinase 4 (Homo sapiens) (UniProt O95819); settings: at 0.1 µM
Mitogen-activated protein kinase kinase kinase kinase 4 (Homo sapiens), sequence (O95819 2-1239 limits assumed): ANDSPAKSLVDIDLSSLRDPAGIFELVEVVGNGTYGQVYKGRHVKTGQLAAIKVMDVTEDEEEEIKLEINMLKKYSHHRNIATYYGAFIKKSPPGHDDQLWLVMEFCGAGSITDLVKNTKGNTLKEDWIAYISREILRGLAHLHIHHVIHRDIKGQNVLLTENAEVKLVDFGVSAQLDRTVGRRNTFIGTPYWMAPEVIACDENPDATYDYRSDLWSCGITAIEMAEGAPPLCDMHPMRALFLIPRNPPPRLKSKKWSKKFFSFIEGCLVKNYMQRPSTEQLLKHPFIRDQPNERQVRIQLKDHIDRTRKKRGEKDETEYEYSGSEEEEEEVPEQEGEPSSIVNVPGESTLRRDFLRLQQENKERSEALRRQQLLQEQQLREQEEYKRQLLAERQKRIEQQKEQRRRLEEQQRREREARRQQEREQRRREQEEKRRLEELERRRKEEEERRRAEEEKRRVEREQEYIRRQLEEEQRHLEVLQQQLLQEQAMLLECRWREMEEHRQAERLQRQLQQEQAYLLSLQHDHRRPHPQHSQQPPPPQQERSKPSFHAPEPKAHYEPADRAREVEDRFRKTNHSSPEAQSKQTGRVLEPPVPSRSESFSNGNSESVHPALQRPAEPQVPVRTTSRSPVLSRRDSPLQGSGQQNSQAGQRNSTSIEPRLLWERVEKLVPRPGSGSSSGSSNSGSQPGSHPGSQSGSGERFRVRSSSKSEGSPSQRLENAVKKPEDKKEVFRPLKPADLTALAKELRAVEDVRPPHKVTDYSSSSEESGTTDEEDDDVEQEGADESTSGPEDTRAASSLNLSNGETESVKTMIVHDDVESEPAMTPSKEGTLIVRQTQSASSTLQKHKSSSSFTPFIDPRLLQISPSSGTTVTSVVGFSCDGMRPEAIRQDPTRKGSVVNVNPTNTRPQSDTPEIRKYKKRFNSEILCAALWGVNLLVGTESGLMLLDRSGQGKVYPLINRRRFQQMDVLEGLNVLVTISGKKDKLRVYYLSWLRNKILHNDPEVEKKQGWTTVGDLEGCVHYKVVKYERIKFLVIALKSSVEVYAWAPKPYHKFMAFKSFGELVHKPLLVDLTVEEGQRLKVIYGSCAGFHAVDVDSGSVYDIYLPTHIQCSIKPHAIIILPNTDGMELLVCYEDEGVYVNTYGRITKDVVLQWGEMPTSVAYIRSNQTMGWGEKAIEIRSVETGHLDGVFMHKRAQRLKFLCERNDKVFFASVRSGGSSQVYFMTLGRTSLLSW

High affinity nerve growth factor receptor (Homo sapiens), sequence (P04629 33-796 limits assumed): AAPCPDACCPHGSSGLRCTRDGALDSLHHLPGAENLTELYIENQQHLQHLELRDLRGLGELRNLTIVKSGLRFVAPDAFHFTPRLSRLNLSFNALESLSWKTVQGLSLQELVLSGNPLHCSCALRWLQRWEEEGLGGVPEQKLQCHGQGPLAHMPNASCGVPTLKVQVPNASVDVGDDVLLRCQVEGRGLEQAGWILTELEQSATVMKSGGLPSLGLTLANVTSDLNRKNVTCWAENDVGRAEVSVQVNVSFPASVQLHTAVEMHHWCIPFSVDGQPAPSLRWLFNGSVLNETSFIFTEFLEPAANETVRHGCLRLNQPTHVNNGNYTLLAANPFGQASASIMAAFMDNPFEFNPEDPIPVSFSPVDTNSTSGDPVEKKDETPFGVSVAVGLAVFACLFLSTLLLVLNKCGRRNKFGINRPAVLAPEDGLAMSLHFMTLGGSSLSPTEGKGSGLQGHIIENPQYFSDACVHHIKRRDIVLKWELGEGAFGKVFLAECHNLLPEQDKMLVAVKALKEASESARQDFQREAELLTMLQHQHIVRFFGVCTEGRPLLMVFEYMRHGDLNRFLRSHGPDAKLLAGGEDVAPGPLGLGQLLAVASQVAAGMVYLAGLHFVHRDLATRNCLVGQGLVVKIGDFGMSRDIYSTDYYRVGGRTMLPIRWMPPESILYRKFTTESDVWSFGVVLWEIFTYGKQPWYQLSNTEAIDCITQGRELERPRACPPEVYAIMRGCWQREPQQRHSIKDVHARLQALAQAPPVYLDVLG
BDNF/NT-3 growth factors receptor (Homo sapiens), sequence (Q16620 32-822 limits assumed): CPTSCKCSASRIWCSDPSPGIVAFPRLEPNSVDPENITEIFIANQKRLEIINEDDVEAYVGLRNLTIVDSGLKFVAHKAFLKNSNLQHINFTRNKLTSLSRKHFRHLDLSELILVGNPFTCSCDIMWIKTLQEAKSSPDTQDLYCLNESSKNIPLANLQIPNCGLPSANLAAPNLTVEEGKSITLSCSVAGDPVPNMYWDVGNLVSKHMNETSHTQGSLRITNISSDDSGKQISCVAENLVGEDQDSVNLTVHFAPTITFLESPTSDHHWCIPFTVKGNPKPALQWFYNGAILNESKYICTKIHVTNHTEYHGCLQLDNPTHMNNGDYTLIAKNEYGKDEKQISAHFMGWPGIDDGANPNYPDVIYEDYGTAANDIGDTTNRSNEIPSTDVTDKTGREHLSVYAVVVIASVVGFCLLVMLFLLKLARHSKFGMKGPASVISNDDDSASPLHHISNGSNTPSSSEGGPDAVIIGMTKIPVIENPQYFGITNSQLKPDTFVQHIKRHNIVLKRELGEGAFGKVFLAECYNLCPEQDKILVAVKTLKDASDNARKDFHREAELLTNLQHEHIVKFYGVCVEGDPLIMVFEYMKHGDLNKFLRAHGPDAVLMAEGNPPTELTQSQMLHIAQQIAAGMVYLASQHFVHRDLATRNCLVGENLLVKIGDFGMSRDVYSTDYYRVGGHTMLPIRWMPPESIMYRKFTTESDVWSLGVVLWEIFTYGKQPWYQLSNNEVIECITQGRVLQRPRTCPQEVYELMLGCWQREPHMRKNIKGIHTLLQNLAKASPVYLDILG

Structure (SMILES)	inhibition [1] [%]	inhibition [2] [%]	inhibition [3] [%]	inhibition [4] [%]	inhibition [5] [%]	inhibition [6] [%]	inhibition [7] [%]	inhibition [8] [%]	inhibition [9] [%]	inhibition [10] [%]	inhibition [11] [%]	inhibition [12] [%]	inhibition [13] [%]	inhibition [14] [%]	inhibition [15] [%]	inhibition [16] [%]	inhibition [17] [%]	inhibition [18] [%]	inhibition [19] [%]	inhibition [20] [%]
c1ccc(-c2nc3n(c2-c2ccc4c(c2)OCO4)CCC3)nc1	2.69	-0.27	2.27	-0.01	3.2	1.77	1.77	-1.06	0.07	0.45	2.32	1.52	2.28	0.37	-3.23	-0.05	3.42	2.19	2.78	2.84
CN(C)CCOc1ccc(-c2nc(-c3ccncc3)c(-c3ccc4c(c3)CC/C4=N\O)[nH]2)cc1	0.58	1.83	3.37	1.52	2.87	2.32	3.33	-2.09	7.21	1.33	12	1.63	6.16	1.74	-1.31	22.1	69.2	0.69	3.44	9.59
CCCN(CCS(C)(=O)=O)Cc1ccc(-c2ccc3ncnc(Nc4ccc(OCc5cccc(F)c5)c(Cl)c4)c3c2)o1	0.23	0.15	1.45	2.2	2.15	2.27	2.93	-3.81	5.96	1.47	11.8	3.11	8.39	1.17	5.04	2.22	5.54	0.84	2.9	1.66
NC(=O)c1sc(-n2cnc3ccc(C(F)(F)F)cc32)cc1OCc1ccccc1Br	1.97	4.43	2.79	4.04	4.67	1.39	-0.88	-4.87	9.08	2.74	5.5	2.77	5.43	-0.7	-6.73	9.21	26	0.79	8.19	4.62
COc1ccc2c(-c3ccnc(Nc4cccc(OC(F)(F)F)c4)n3)cnn2n1	11.1	2.97	7.33	2.73	12.3	2.09	5.53	-3.37	17.1	0.72	33.9	5.14	28.8	2.02	56.9	4.75	10.6	0.05	5.46	4.63
Fc1cccc(COc2ccc(Nc3ncnc4sc(-c5ccco5)cc34)cc2Cl)c1	0.66	3.36	3.82	3.74	3.88	-1.45	3.65	-2.62	6.39	2.5	3.83	3.38	6.89	5.96	7.59	9.25	15	1.99	3.87	3.43
O=C(O[C@H]1CN[C@H](C#Cc2cc3ncnc(Nc4ccc(Cc5ccccc5)cc4)c3s2)C1)N1CCOCC1	-3.47	0.67	1.13	-0.77	-1.7	-0.97	1.36	-1.59	1.6	0	1.29	1.27	2.04	-0.18	5.53	3.08	7.29	0.39	0.86	-0.42
N#Cc1c(NC(=O)c2ccc(F)cc2)sc2c1CCCC2	-0.28	0.21	0.82	0.15	1.15	1.7	2.45	-3.45	2.26	1.91	0.18	2.3	1.27	0.83	-4.93	3.11	6.81	0.12	1.05	1.93
Cc1cccc2c1NC(=O)/C2=N\Nc1ccc(S(N)(=O)=O)cc1	1.49	2.26	1.7	0.44	6.52	4.98	6.66	-2.96	9.17	3.73	8.68	3.31	7.09	2.56	12.1	3.27	4.33	0.93	0.8	10.1
CC1=C(C(=O)Nc2cc(Cl)c3[nH]ncc3c2)C(c2ccc(C(F)(F)F)cc2)CC(=O)N1 (stereo not given)	2.71	2.52	3.55	3.39	6.01	2.42	1.68	-1.59	5.07	3.11	16.6	2.95	10	0.68	7.15	6.25	7.45	2	3.92	2.89
Cc1ccc2c(-c3ccnc(Nc4ccccc4)n3)c(-c3ccc(F)cc3)nn2n1	31.6	5.12	20.2	4.3	11.8	8.09	31.4	-4.65	6.11	3.75	16.4	-4.16	12.9	2.67	25.2	7.71	22.8	0.67	3.98	12.3
COc1cc(Nc2nccc(Nc3ccc4c(C)n[nH]c4c3)n2)cc(OC)c1OC	64.1	4.63	41	-0.03	17.3	23.9	61.9	-1.55	8.41	10.2	66.5	5.08	24.2	7.34	79.7	26.1	77.6	3.12	7.42	2.17
Nc1nc(-c2cccc(Cl)c2)c(-c2ccc3ncccc3n2)s1	-0.34	2.86	7.16	2.95	5.02	4.04	4.05	-3.11	-0.66	2.19	4.83	3.18	5.58	1.1	-2.15	8.2	14.4	1.48	3.7	12.6
